An excerpt weighted towards active compounds, which were near 27% of everything screened.
Pyk2 oligo antag = Pyk2 (human) oligomerization antagonism; Q14289; Q293 cells, Pyk2 FERM NanoBiT luminescence; hits give low values; z-score (the deposit names both 25 µM and 10 µM); actives 0.83% (n = 99,000); AID 1347419;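 active = Z-score of -3 or lower, scaled per plate to the spread of control and sample wells; inactive = z-score above -3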;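 also: negative z-score means lost luminescence so less FERM oligomerization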
CYP2C9 inhib = inhibitors of human CYP2C9 | P11712 | CYP2C9 Supersomes, luciferin-H conversion, luminescence | inhibition, % at 5 µM | actives 20% (n = 96,000) | AID 777;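 active = blocking of liver enzyme CYP2C9 beyond about 50% at 5 µM, limit read from the data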
Cav3 T inh = blocks human Cav3.2 T-type calcium channel | O95180 | Cav3.2-expressing cells, Fluo-4 calcium fluorescence FDSS; hits give low values | B-score at 10 µM | actives 4% (n = 100,000);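 active = single-dose well whose peak fluorescence ratio is a statistical outlier from its plate by either plate-standardised score or position-corrected B-score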
CYP2C19 inh = inhibitors of human CYP2C19; P33261; CYP2C19 Supersomes, luciferin-H EGE luminescence, 30 min; inhibition, % at 5 µM; actives 21% (n = 96,000); AID 778;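 active = CYP2C19 inhibition above a set limit at 5 µM in the primary screen, cut at about 50% in these data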;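 also: plate controls were negative control wells for no effect and 2.5 mM tranylcypromine positive control for full effect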
Target sequence (P33261 whole entry, looked up): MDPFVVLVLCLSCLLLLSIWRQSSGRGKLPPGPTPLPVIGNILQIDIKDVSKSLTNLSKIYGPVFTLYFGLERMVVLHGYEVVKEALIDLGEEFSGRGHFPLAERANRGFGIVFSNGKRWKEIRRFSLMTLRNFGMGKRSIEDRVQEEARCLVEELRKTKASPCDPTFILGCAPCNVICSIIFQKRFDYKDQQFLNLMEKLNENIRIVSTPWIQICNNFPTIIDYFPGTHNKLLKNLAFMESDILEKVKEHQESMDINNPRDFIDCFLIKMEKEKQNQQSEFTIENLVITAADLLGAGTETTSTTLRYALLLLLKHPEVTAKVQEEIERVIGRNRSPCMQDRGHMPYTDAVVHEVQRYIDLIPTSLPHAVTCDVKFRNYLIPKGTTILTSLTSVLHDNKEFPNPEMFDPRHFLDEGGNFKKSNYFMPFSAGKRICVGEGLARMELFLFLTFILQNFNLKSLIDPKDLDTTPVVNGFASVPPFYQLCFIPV
CYP2C9 activ = CYP2C9 (human) activation | actives 1.4% (n = 96,000) | recombinant CYP2C9, luciferin-H conversion, luminescence; hits give high values; factor 1 = untreated enzyme, 0 = blocked | activation factor at 5 µM | AID 1024 | P11712;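 active = activation factor of 2 or more for CYP2C9 at a 5 µM dose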;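 also: 0 = sulfaphenazole-blocked wells and 1 = vehicle-only wells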
CYP2C19 act = cytochrome P450 2C19 (human) activation | recombinant CYP2C19, luciferin-H EGE luminescence; hits give high values; 0 = fully inhibited enzyme, 1 = untreated enzyme | 96,000 tested, under 10 active | activation factor at 5 µM;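 active = activation factor of at least 2 at 5 µM in the primary screen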;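 also: 0 = wells with 2.5 mM tranylcypromine and 1 = vehicle-only wells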
The depositor's hits bear a star; x = no result shown.

SMILES	Pyk2 oligo antag	CYP2C9 inhib	Cav3 T inh	CYP2C19 inh	CYP2C9 activ	CYP2C19 act
CCC(C)C(NC(=O)C1CCC(C)CC1)C(=O)NC1CCN(Cc2ccccc2)CC1 (stereo not drawn)	x	x	1.82	x	x	x
COc1ccc(N2CCN(C(=O)CN(Cc3ccc(Cl)cc3)S(C)(=O)=O)CC2)cc1	1.12	-2.3	-4.62*	20.9	1	0.8
CCCNS(=O)(=O)c1ccc(OCC(=O)N2CCOCC2)cc1	0.75	x	0.831	x	x	x
Cc1cc(C)n2c(Nc3ccc4c(c3)OCCO4)c(-c3ccc(C)o3)nc2n1	x	-9.8	1.06	1.9	1.1	1
CCC(=O)O[C@]1(C(=O)SCF)[C@H](C)C[C@H]2[C@@H]3C[C@H](F)C4=CC(=O)C=C[C@]4(C)[C@@]3(F)[C@@H](O)C[C@@]21C	x	x	-0.491	x	x	x
Cc1cc(C)c2c(=O)n(CC(=O)NCCCN3CCN(c4ccccc4F)CC3)sc2n1	x	65.2*	x	38.4	0.3	0.6
Cc1cc2c(cc(C(=O)OC(C(=O)NCc3ccco3)C(C)C)n2C)o1 (stereo not drawn)	0.04	46.6	-0.0848	65.6*	0.5	0.3
COCCn1nnnc1CN1CCN(c2cccc(C(F)(F)F)c2)CC1	0.57	46.5	0.258	78.0*	0.5	0.2
Fc1ccc(Oc2nccc(-c3ccc(Cl)cc3)n2)cc1	0.64	8.3	0.967	40.0	0.9	0.6
CN(C)CCNC(=O)c1c(CSc2ccc(Cl)cc2)noc1C(=O)NCc1ccccc1	x	x	-1.71	x	x	x
Cc1ccc(S(=O)(=O)N2CCN(S(C)(=O)=O)C2c2ccccc2)cc1 (stereo not drawn)	0.6	45.8	0.871	63.6*	0.5	0.4
Cc1ccc2c(c1)c1c(n2CC(O)Cn2c(C)nc3ccccc32)CCCC1 (stereo not drawn)	x	76.9*	-1.69	13.8	0.2	0.9
O=S1(=O)N=C2CCCCCN2C(c2ccncc2)N1 (stereo not drawn)	-0.08	-13.3	-0.613	-4.0	1.1	1
O=C(Nc1ccccc1)OCCNC(=O)c1ccccc1	-0.1	34.5	1.14	47.4	0.7	0.5
O=C(COC(=O)c1ccccc1NC(=O)c1ccco1)Nc1ccc2c(c1)OCO2	-3.75*	58.3*	-0.0272	17.2	0.4	0.8
CC(=O)N1N=C(c2cccc([N+](=O)[O-])c2)OC1c1ccccc1Cl (stereo not drawn)	-0.96	85.5*	-3.99	62.5*	0.1	0.4
COc1ccc(S(=O)(=O)Nc2cccc(C)n2)c2ccccc12	0.14	-61.2	-0.587	67.0*	1.6	0.3
COc1ccc(CCNC(=O)CSc2nnc(-c3cccc(C)c3)o2)cc1OC	1.01	35.5	-0.767	56.0*	0.6	0.4
O=C(NCc1ccc(F)cc1)C1CCC(=O)N1C1CCCCC1 (stereo not drawn)	0.49	27.3	0.00185	18.5	0.7	0.8
Cc1ccc(NC(=O)NCc2ccc3c(c2)OCO3)cc1	0.13	31.2	-0.0351	51.4*	0.7	0.5
O=C(Nc1ccccc1)C1=C(N2CCOCC2)/C(=C/c2cccnc2)CC1	-0.39	66.7*	0.0487	87.1*	0.3	0.1
O=C(CSc1nc2ccccc2c(=O)n1Cc1ccc(C(=O)NC2CC2)cc1)NCc1ccco1	0.8	53.3*	-0.0466	34.7	0.5	0.7
COC(=O)c1sc(N)c(C(=O)OC)c1COC(=O)c1c(C)noc1C	-0.8	96.9*	-2.27	95.8*	0	0
COC(=O)c1ccccc1NC(=S)NC(NC(=O)c1ccccc1[N+](=O)[O-])C(Cl)(Cl)Cl (stereo not drawn)	-0.43	96.8*	-8.46*	94.1*	0	0.1
OCCCc1nc2n(n1)C(c1ccccc1)C=C(c1ccc(F)cc1)N2 (stereo not drawn)	0.73	x	0.0109	x	x	x
SMILES	Pyk2 oligo antag	CYP2C9 inhib	Cav3 T inh	CYP2C19 inh	CYP2C9 activ	CYP2C19 act
COc1ccc(OC)c(S(=O)(=O)Nc2ccc(O)c(Sc3ncn[nH]3)c2)c1	0.09	42.6	-0.0264	80.3*	0.6	0.2
COc1cc(NS(=O)(=O)c2ccc(C)cc2)ccc1-n1cnnn1	-0.42	72.2*	-0.00432	44.3	0.3	0.6
COc1ccc(C(C)=O)cc1CSc1nnc(C)n1-c1ccccc1	0.94	x	x	x	x	x
COc1ccc(N2C(=O)CC2(/C=C/c2ccccc2OC)C(=O)NC2CCCC2)cc1 (stereo not drawn)	-2.87	x	-5.39*	x	x	x
O=C(COc1ccc(Cl)cc1)NCc1nnc(SCC(=O)NC2CCCCC2)o1	0.25	14.5	0.15	15.6	0.9	0.8
O=C(CN1C(=O)NC2(CCCc3ccccc32)C1=O)N1CCN(C(=O)c2ccco2)CC1 (stereo not drawn)	0.2	5.7	-0.167	0.4	0.9	1
Cc1ccc(NC(=O)NC(=O)CN2C(=O)NC3(CCc4ccccc43)C2=O)c(C)c1 (stereo not drawn)	-1.65	31.5	-2.23	40.9	0.7	0.6
N#Cc1nc(COc2ccccc2)oc1N1CCCC1	-0.59	31.0	x	88.0*	0.7	0.1
O=C(CCN1CCc2ccccc2C1)Nc1cccc(F)c1	0.43	49.6	-0.875	91.5*	0.5	0.1
CCn1cc(Br)c(C(=O)N(C)Cc2ccccc2)n1	2.49	-39.6	0.999	92.0*	1.4	0.1
CCCC(=O)N(CCc1ccc(OC)cc1)Cc1nc2ccccc2c(=O)[nH]1	-0.65	20.4	-0.0862	30.7	0.8	0.7
CS(=O)(=O)N(CC(=O)N1CCOCC1)Cc1ccc(Cl)cc1	-0.23	-6.0	x	56.2*	1.1	0.4
C=CCOc1c2ccc(C(=O)NCCc3ccc(C)cc3)cc2nn1C	x	20.4	1	13.1	0.8	0.9
CCc1ccc(N2C(=O)/C(=C/c3cccs3)N(CC(=O)OC)C2=S)cc1	-0.8	42.3	-0.092	22.3	0.6	0.8
O=C1OCCC1N1C(=O)c2ccccc2S1(=O)=O (stereo not drawn)	-0.14	-2.4	0.3	-8.2	1	1.1
N=c1c2c(-c3ccccc3)c(-c3ccccc3)n(Cc3ccccc3)c2ncn1CCCn1ccnc1	-0.48	58.3*	-0.449	81.6*	0.4	0.2
Cc1ccc(Cn2c(C(C)Nc3nc(C)cs3)nc3cc(Cl)c(Cl)cc32)cc1 (stereo not drawn)	x	x	-0.253	x	x	x
COC(=O)c1cc2oc3ccccc3c2n1CC(=O)N1CCCc2ccccc21	-2.07	21.6	0.281	34.0	0.8	0.7
CN(C(=O)CSc1nc(-c2ccccc2)cn1N)C(c1ccccc1)c1ccccc1	-2.04	75.6*	-6.52*	24.5	0.2	0.8
COc1cc(OC)c(C2Oc3nc(SC)nnc3-c3ccccc3N2C(C)=O)cc1OC (stereo not drawn)	x	22.1	0.486	8.6	0.8	0.9
CC(C)N(Cc1nc(-c2ccc(Cl)cc2)no1)C(=O)C12CC3CC(CC(C3)C1)C2	1.83	4.0	0.141	1.6	1	1

Compound activity deposited in PubChem by several laboratories.
